# Test results reported in PMC10943123.
# How the values were obtained:
# [1] = molecular target: Nuclear cap-binding protein subunit 1 (UniProt Q09161); assay: cross-linking mass spectrometry
# [2] = molecular target: Cell division cycle 5-like protein (UniProt Q99459); assay: cross-link between two proteins; cross-linking mass spectrometry
# [3] = molecular target: Pre-mRNA-processing-splicing factor 8 (UniProt Q6P2Q9); assay: as above
# [4] = molecular target: Small nuclear ribonucleoprotein-associated proteins B and B' (UniProt P14678); assay: as above
# [5] = molecular target: Splicing factor 3A subunit 2 (UniProt Q15428); assay: as above
# Sequence of Splicing factor 3A subunit 2 (Q15428 whole entry): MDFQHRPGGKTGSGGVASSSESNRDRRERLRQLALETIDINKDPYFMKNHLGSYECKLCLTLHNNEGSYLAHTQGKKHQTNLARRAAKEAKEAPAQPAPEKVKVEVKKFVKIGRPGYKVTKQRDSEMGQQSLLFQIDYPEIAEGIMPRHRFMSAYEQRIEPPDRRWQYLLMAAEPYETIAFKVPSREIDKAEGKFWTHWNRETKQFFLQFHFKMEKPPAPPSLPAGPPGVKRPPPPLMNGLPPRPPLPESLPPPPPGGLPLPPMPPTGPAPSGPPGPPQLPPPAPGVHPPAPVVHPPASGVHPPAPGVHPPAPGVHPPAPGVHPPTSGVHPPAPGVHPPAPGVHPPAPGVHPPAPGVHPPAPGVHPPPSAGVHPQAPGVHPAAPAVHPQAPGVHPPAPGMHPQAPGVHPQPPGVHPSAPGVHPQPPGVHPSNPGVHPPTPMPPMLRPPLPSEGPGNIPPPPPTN
# [6] = molecular target: U6 snRNA-associated Sm-like protein LSm4 (UniProt Q9Y4Z0); assay: as above
# Sequence of U6 snRNA-associated Sm-like protein LSm4 (Q9Y4Z0 whole entry): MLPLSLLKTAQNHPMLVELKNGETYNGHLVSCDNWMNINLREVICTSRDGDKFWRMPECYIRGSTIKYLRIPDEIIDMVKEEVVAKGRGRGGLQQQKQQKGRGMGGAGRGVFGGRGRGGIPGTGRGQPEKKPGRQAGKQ
# [7] = molecular target: U6 snRNA-associated Sm-like protein LSm6 (UniProt P62312); assay: as above
# Sequence of U6 snRNA-associated Sm-like protein LSm6 (P62312 whole entry): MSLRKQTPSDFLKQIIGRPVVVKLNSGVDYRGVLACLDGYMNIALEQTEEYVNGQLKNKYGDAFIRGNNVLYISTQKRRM
# [8] = molecular target: WD repeat-containing protein 70 (UniProt Q9NW82); assay: as above
# Sequence of WD repeat-containing protein 70 (Q9NW82 whole entry, the tested form may be a part): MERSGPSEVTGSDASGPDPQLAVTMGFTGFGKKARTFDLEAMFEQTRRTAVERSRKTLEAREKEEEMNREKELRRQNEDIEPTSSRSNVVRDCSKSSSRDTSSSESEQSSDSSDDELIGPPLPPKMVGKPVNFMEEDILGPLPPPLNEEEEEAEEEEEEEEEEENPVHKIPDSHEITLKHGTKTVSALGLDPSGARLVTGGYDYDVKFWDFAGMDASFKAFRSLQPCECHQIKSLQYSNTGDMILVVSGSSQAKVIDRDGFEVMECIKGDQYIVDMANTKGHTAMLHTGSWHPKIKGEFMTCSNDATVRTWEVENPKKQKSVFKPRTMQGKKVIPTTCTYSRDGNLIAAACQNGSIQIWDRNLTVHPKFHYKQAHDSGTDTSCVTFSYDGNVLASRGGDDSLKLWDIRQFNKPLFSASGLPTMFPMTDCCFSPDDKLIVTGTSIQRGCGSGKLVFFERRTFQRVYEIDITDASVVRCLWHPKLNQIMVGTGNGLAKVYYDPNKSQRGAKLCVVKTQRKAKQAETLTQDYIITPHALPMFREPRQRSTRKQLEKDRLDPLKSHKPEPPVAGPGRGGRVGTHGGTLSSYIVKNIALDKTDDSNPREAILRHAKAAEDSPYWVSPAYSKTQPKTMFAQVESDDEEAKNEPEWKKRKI
# [9] = molecular target: WW domain-binding protein 4 (UniProt O75554); assay: as above
# Sequence of WW domain-binding protein 4 (O75554 whole entry, the tested form may be a part): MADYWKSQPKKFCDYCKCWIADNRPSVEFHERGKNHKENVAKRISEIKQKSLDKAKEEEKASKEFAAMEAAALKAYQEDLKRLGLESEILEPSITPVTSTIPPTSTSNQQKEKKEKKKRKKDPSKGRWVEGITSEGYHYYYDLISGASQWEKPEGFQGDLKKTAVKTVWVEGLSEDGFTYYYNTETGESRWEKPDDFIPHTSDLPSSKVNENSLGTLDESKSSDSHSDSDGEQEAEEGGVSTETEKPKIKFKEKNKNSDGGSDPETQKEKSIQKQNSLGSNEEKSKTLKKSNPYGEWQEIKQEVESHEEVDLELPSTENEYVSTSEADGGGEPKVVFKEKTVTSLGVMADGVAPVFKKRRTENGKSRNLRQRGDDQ
# [10] = molecular target: Zinc finger CCCH domain-containing protein 18 (UniProt Q86VM9); assay: as above
# Sequence of Zinc finger CCCH domain-containing protein 18 (Q86VM9 whole entry, the tested form may be a part): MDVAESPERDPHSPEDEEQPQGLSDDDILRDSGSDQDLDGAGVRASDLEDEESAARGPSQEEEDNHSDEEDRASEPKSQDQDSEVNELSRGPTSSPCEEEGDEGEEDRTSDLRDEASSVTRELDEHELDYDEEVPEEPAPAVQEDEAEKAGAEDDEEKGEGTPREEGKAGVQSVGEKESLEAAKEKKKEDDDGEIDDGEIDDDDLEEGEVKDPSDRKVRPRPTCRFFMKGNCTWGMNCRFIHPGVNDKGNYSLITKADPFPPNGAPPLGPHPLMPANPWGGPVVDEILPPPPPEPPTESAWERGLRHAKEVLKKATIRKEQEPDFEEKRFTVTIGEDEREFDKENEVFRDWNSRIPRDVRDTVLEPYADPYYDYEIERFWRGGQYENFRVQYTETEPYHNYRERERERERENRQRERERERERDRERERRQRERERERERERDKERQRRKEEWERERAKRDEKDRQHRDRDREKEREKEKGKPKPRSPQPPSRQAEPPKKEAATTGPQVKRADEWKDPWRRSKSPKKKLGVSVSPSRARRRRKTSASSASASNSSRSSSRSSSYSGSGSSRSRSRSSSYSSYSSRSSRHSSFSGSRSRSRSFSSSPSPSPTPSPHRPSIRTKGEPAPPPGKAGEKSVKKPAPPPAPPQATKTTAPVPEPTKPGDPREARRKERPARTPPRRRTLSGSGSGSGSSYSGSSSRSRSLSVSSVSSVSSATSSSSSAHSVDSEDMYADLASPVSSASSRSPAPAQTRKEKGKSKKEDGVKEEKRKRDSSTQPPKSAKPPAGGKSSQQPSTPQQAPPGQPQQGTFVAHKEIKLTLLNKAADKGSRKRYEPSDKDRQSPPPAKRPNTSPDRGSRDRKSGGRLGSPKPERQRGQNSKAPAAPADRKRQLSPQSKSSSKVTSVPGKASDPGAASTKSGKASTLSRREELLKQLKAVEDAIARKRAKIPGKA
# [11] = molecular target: Cell division cycle 5-like protein (UniProt Q99459); assay: cross-link between two proteins; cross-linking mass spectrometry; other
# Sequence of Cell division cycle 5-like protein (Q99459 whole entry): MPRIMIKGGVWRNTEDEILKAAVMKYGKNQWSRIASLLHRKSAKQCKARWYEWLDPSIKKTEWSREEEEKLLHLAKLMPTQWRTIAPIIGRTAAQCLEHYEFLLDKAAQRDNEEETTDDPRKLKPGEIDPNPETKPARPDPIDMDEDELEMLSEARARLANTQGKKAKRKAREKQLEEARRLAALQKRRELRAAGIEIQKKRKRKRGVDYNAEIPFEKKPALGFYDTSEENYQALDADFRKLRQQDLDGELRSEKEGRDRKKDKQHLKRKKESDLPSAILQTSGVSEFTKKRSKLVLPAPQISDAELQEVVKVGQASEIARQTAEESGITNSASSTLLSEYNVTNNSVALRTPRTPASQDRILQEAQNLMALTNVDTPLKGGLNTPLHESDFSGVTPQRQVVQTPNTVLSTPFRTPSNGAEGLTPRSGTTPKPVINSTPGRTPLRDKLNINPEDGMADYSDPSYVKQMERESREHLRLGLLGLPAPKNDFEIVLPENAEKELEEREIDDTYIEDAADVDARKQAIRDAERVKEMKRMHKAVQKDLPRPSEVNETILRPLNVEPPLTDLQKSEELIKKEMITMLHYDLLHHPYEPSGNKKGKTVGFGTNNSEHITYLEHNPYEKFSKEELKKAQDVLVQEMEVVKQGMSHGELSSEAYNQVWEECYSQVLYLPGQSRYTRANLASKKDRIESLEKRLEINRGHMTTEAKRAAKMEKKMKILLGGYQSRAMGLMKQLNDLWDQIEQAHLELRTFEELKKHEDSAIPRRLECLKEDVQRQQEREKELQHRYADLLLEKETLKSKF
# Sequence of Peptidyl-prolyl cis-trans isomerase H, O43447 (O43447 whole entry): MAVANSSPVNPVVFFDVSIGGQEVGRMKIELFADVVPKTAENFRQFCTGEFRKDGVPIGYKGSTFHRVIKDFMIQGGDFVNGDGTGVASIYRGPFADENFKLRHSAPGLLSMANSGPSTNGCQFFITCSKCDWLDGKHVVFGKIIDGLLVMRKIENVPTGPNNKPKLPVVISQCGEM
# Sequence of Nuclear cap-binding protein subunit 1 (Q09161 whole entry): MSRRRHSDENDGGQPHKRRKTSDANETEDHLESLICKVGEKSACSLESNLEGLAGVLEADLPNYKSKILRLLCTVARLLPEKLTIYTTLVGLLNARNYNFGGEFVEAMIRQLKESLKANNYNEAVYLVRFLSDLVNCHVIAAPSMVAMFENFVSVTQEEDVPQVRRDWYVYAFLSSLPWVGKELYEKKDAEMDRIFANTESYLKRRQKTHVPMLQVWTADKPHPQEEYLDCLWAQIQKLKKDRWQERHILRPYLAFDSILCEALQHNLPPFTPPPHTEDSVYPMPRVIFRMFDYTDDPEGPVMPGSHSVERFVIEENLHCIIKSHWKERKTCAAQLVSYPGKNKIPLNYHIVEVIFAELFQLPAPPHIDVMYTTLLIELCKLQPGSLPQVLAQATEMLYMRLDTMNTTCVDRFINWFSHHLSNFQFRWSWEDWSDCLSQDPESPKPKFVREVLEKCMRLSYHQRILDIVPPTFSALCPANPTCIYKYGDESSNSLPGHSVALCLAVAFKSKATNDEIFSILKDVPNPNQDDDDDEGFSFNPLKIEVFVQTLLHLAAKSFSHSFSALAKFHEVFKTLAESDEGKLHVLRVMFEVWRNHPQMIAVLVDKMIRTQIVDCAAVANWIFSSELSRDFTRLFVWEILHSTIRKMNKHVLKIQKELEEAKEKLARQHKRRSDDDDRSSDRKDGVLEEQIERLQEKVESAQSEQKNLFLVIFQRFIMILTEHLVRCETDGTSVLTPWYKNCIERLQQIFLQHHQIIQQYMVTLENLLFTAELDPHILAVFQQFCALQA
substance,measurement,setting,value
"Nuclear cap-binding protein subunit 2, P52298",listed as a hit,[1],yes
"U5 small nuclear ribonucleoprotein 40 kDa protein, Q96DI7",listed as a hit,[2],yes
"Thioredoxin-like protein 4A, P83876",listed as a hit,[3],yes
"U2 small nuclear ribonucleoprotein B'', P08579",listed as a hit,[4],yes
"Splicing factor 3B subunit 4, Q15427",listed as a hit,[5],yes
"U6 snRNA-associated Sm-like protein LSm7, Q9UK45",listed as a hit,[6],yes
"U4/U6 small nuclear ribonucleoprotein Prp3, O43395",listed as a hit,[7],yes
"Pre-mRNA-processing factor 17, O60508",listed as a hit,[8],yes
"Peptidyl-prolyl cis-trans isomerase H, O43447",listed as a hit,[9],yes
"Nuclear cap-binding protein subunit 1, Q09161",listed as a hit,[10],yes
"U5 small nuclear ribonucleoprotein 200 kDa helicase, O75643",listed as a hit,[11],yes
